PubChem BioAssay (NCATS)
Records with an inconclusive call do not appear. Unmarked numbers belong to inactive results. Activity calls are given as the source filed them. The call rests on the fitted dose curve; in most records, active means well fitted inhibition curve with a large enough effect; inconclusive means small, poorly fitted or top-dose-only effect; inactive means flat fitted curve, though single readings scatter.

Experiments:
Experiment in all cases: Cytotoxic Profiling of Annotated Libraries Using Quantitative High-Throughput Screening (AID 1296008); further: nearly all actives have a fitted effect of over 60% in size
Conditions in all cases: Five cell lines viability, CellTiter-Glo ATP luminescence, 48-72 h; max response: hits give low values
[1] = test system: HaCat
Method in brief: (§1)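 Compounds were pin-transferred onto cells and incubated 48 or 72 hr at 37 degree Celsius, 95% humidity. CellTiter-Glo was added, plates sat 10 min at room temperature, then ATP-coupled luminescence was imaged as the viability read-out.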

[2] = test system: KB-3-1
Method in brief: as §1

[3] = test system: NIH3T3
Method in brief: as §1
On the % scale 0 is the no-effect control and ±100 the full control effect; potency means the concentration at half of the fitted maximal effect.

CC1(C)CC[C@]2(C(=O)O)[C@H](O)C[C@]3(C)C(=CCC4[C@@]5(C)CC[C@H](O[C@@H]6O[C@H](CO[C@@H]7OC[C@H](O)[C@H](O)[C@H]7O[C@@H]7OC[C@@H](O)[C@H](O)[C@H]7O)[C@@H](O)[C@H](O)[C@H]6O[C@@H]6O[C@H](CO)[C@@H](O)[C@H](O)[C@H]6O)C(C)(C)C5CC[C@]43C)[C@@H]2C1 (some centres undefined) was tested, and the max response [1] was -11.7%, the max response [2] was 4.84% and the max response [3] was -6.3%.

C/C=C/C(O)C1OC(=O)CC1Nc1ccc(C(=O)O)cc1 (centres undefined) showed a max response [1] of -8.27%, a max response [2] of 8.51% and a max response [3] of 1.46%.

For CC1(C)CC[C@]2(C(=O)O[C@@H]3O[C@H](CO[C@@H]4O[C@H](CO)[C@@H](O)[C@H](O)[C@H]4O[C@@H]4O[C@H](CO)[C@@H](O)[C@H](O)[C@H]4O)[C@@H](O)[C@H](O[C@@H]4O[C@H](CO)[C@@H](O)[C@H](O)[C@H]4O)[C@H]3O)CC[C@]3(C)C(=CCC4[C@@]5(C)CC[C@@H](O)[C@@](C)(C(=O)O[C@@H]6O[C@H](CO)[C@@H](O)[C@H](O)[C@H]6O)C5CC[C@]43C)[C@@H]2C1 (some centres undefined), the max response [1] was -7.02%, the outcome [2] was “inactive” and the max response [3] was 1.8%.

In the case of Cc1cccc(C)c1-n1c(=O)c2cnc(Nc3ccc(N4CCN(C)CC4)cc3)nc2n2c3ccccc3nc12, the Potency [1] is reported as 2060 nM (active), the Potency [2] is reported as 731 nM (active) and the Potency [3] is reported as 1300 nM (active).

With CC12CCC3c4ccc(OC5OC(C(=O)O)C(O)C(O)C5O)cc4CCC3C1CCC2O (centres undefined) the max response [1] was 0.389%, the outcome [2] was “inactive” and the max response [3] was 3.14%.

In the case of COc1cc(/C=C/C(=O)OC[C@H]2O[C@@](CO)(O[C@H]3O[C@H](CO)[C@@H](O)[C@H](O)[C@H]3O)[C@@H](OC(=O)/C=C/c3ccc(O)c(OC)c3)[C@@H]2O)ccc1O, the max response [1] is reported as -7.21%, the max response [2] is reported as -7.62% and the max response [3] is reported as 0.754%.

With O=C1N=C(N2CCOCC2)CN1c1ccc(Cl)cc1 the max response [1] was -30.2%, the max response [2] was 2.82% and the max response [3] was -0.0852%.

In the case of CC(C)c1ccc2c(c1)C(=O)CC1[C@@](C)(C(=O)O)CCC[C@]21C (some centres undefined), the max response [1] is reported as -7.44%, the max response [2] is reported as -10.5% and the max response [3] is reported as 0.286%.

Work on C=C(C)C1CCC2(C(=O)O)CCC3(C(=O)O)C(CCC4C5(C)CCC(O)C(C)(C(=O)O)C5CCC43C)C12 (centres undefined) yielded a max response [1] of 3.2%, a max response [2] of -7.04% and a max response [3] of 1.18%.

Work on N[C@H]1Cc2ccccc2N(O)C1=O yielded a max response [1] of -0.256%, a max response [2] of -13.7% and a max response [3] of -9.2%.

In the case of COc1cc(C(=O)O)ccc1OC1OC(CO)C(O)C(O)C1O (centres undefined), the max response [1] is reported as 0.774%, the outcome [2] is reported as “inactive” and the max response [3] is reported as -5.21%.

In the case of C/C1=C\CCC(C)CCO[C@@H]2O[C@H](CO[C@@H]3OC[C@H](O)[C@H](O)[C@H]3OC1=O)[C@@H](O)[C@H](O)[C@H]2O (some centres undefined), the max response [1] is reported as -12.1%, the outcome [2] is reported as “inactive” and the max response [3] is reported as -2.67%.

With COc1ccc(/C=C/C(=O)O[C@H]2[C@H](O[C@H]3[C@@H]4C=CO[C@@H](O[C@@H]5O[C@H](CO)[C@@H](O)[C@H](O)[C@H]5O)[C@@H]4[C@@]4(CO)O[C@@H]34)O[C@@H](C)[C@H](O)[C@H]2OC(C)=O)cc1 the max response [1] was 2.92%, the max response [2] was 4.98% and the max response [3] was -16.4%.

With O=C1CCC=CC1(O)C(=O)OCc1ccccc1O[C@@H]1O[C@H](CO)[C@@H](O)[C@H](O)[C@H]1O (some centres undefined) the max response [1] was -22.3%, the max response [2] was -1.56% and the max response [3] was -27.2%.

CC1(c2nc3c(C(N)=O)cccc3[nH]2)CCCN1 (centres undefined) was tested, and the max response [1] was -9.07%, the outcome [2] was “inactive” and the max response [3] was -5.13%.

For CC1(C)CC2C(O)c3cocc3CC(C)(O)C2C1 (centres undefined), the max response [1] was -7.3%, the max response [2] was 5.78% and the max response [3] was 2.81%.

Compound CN1CCc2nc(C(=O)N[C@@H]3C[C@@H](C(=O)N(C)C)CC[C@@H]3NC(=O)C(=O)Nc3ccc(Cl)cn3)sc2C1 has a max response [1] of -24.6%, a max response [2] of -42% and a max response [3] of -49.4%.

NCCCNc1ccc(Nc2nccc(Nc3cc(C4CC4)[nH]n3)n2)cc1 was tested, and the Potency [1] was 4610 nM (active), the Potency [2] was 820 nM (active) and the Potency [3] was 5800 nM (active).

Cc1cc(Nc2ncc3cc(-c4c(Cl)cccc4Cl)c(=O)n(C)c3n2)ccc1F was tested, and the Potency [1] was 5800 nM (active), the Potency [2] was 2590 nM (active) and the Potency [3] was 1460 nM (active).

For COc1ccc([C@@]2(O)c3c(ccc4c3OC(C)(CCC=C(C)C)C=C4)NC(=O)[C@@H]2OC)cc1 (some centres undefined), the max response [1] was 1.02%, the max response [2] was 4.57% and the max response [3] was -14.3%.

For CN(c1ccccc1CNc1nc(Nc2ccc3c(c2)CC(=O)N3)ncc1C(F)(F)F)S(C)(=O)=O, the Potency [1] was 8200 nM (active), the Potency [2] was 6510 nM (active) and the Potency [3] was 5800 nM (active).

In the case of C=C(CCC1=C(C)[C@H]2[C@H](CC3[C@@H]4CC=C5C[C@@H](O)C[C@@H](O)[C@]5(C)C4[C@H](O)C[C@@]32C)O1)CO[C@@H]1O[C@H](CO)[C@@H](O)[C@H](O)[C@H]1O (some centres undefined), the Potency [1] is reported as 4320 nM (active), the Potency [2] is reported as 1720 nM (active) and the max response [3] is reported as 0.743%.

COc1ccc(CNC(=O)c2cc(-c3cncc(C)c3)ncc2-c2nccs2)nc1OC was tested, and the max response [1] was -36.2%, the outcome [2] was “inactive” and the max response [3] was -26.3%.

With C[C@]12C=C[C@@]3(CCC4[C@](C)(CO)CCC[C@@]4(C)C3CC1)C2 (some centres undefined) the max response [1] was -20.7%, the max response [2] was 4.11% and the max response [3] was -6.89%.

CC1CCC2C(C)(C)[C@@H](O)CC[C@]2(C)C12Cc1c(O)cc3c(c1O2)CN(C(CCC(=O)O)C(=O)O)C3=O (some centres undefined) was tested, and the max response [1] was 3.85%, the outcome [2] was “inactive” and the max response [3] was -1.29%.

NCc1c[nH]c(=S)n1[C@@H]1CCc2c(F)cc(F)cc2C1 showed a max response [1] of 3.97%, a max response [2] of -4.38% and a max response [3] of -1.29%.

OCC(CO[C@@H]1O[C@H](CO)[C@@H](O)[C@H](O)[C@H]1O)c1ccc2c(c1)OCO2 (some centres undefined) was tested, and the max response [1] was 1.18%, the max response [2] was -7.72% and the max response [3] was -0.622%.

With CCOc1cc2ncc(C#N)c(Nc3ccc(F)c(Cl)c3)c2cc1NC(=O)/C=C/CN(C)C the Potency [1] was 25.9 nM (active), the Potency [2] was 5800 nM (active) and the Potency [3] was 3660 nM (active).

COc1c2c(cc3c1-c1c(cc4c(c1OC)OCO4)CC(C)C(C)C3)OCO2 (centres undefined) showed a max response [1] of -1.94%, a max response [2] of -8.19% and a max response [3] of -11.8%.

CC1(C)CCC2(C(=O)OC3OCC(O)C(O)C3O)CCC3(C)C(=CCC4C5(C)CC(O)C(OC6OC(COC7OCC(O)C(O)C7O)C(O)C(O)C6O)C(C)(C)C5CCC43C)C2C1 (centres undefined) was tested, and the max response [1] was 2.92%, the outcome [2] was “inactive” and the max response [3] was -1.51%.

COc1ccccc1Oc1ccc(N(Cc2cccnc2)S(=O)(=O)CC(F)(F)F)cc1 was tested, and the max response [1] was 0.0707%, the max response [2] was -5.75% and the max response [3] was -1.58%.

With COc1cc(C(=O)OC[C@@]2(O)CO[C@@H](O[C@H]3[C@H](Oc4ccc(C(=O)O)cc4OC)O[C@H](CO)[C@@H](O)[C@@H]3O)[C@@H]2O)ccc1O the max response [1] was 1.78%, the outcome [2] was “inactive” and the max response [3] was 3.57%.

COc1ccc(/C=C/C(=O)O[C@@H]2[C@@H](O)[C@@H](O)[C@H](O[C@@H]3C=C(CO)[C@H]4[C@H](O[C@@H]5O[C@H](CO)[C@@H](O)[C@H](O)[C@H]5O)OC=C[C@H]43)O[C@H]2C)cc1O gave a max response [1] of -15%, a max response [2] of -14.4% and a max response [3] of -43%.

In the case of O=C(OCC1=CC(O)C2C=CO[C@@H](O[C@@H]3O[C@H](CO)[C@@H](O)[C@H](O)[C@H]3O)C12)c1ccccc1 (some centres undefined), the max response [1] is reported as 1.81%, the max response [2] is reported as 2.99% and the max response [3] is reported as 1.21%.

In the case of CC(=O)c1ccc2c(c1)C(O)C(C(C)(C)O)O2 (centres undefined), the max response [1] is reported as 1.04%, the outcome [2] is reported as “inactive” and the max response [3] is reported as -18%.

CC(=O)OC[C@]12[C@H](OC(C)=O)C(=O)[C@@H]3[C@@H](OC(C)=O)[C@@]14O[C@@]3(C)COC(=O)c1cccnc1[C@@H](C)[C@H](C)C(=O)O[C@@H]([C@H](O)[C@@H]2OC(C)=O)[C@]4(C)O was tested, and the max response [1] was -0.606%, the max response [2] was -8.82% and the max response [3] was -21%.

COC(=O)N[C@H](C(=O)N1[C@@H]2CC[C@@H](C2)[C@H]1c1nc2ccc(-c3ccc4c(c3)C(F)(F)c3cc(-c5cnc([C@@H]6CCC7(CC7)N6C(=O)[C@@H](NC(=O)OC)C(C)C)[nH]5)ccc3-4)cc2[nH]1)C(C)C gave a max response [1] of -33.1%, a max response [2] of -8.63% and a max response [3] of -14.9%.

COc1cc2c(cc1OC)CC(=O)N(CCCNC[C@H]1Cc3cc(OC)c(OC)cc31)CC2 was tested, and the max response [1] was -2.44%, the outcome [2] was “inactive” and the max response [3] was -0.121%.

C=C(C)C1Cc2cc(C(=O)OC3OC(CO)C(O)C(O)C3O)ccc2O1 (centres undefined) showed a max response [1] of -9.03%, a max response [2] of 0.614% and a max response [3] of -5.26%.

In the case of C[C@H](N)C(=O)N[C@@H](Cc1ccc(O)cc1)C(=O)N1CCC[C@H]1C(=O)NCC(=O)N[C@@H](CCCCN)C(=O)N[C@@H](Cc1ccccc1)C(N)=O, the max response [1] is reported as -13.5%, the outcome [2] is reported as “inactive” and the max response [3] is reported as 3.32%.

Work on COC(=O)/C=C/C12COC(C)(C)C1C(O)C(OC(C)=O)C1(C)C2CCC2(C)C(c3ccoc3)OC(=O)C3OC321 (centres undefined) yielded a max response [1] of -1.09%, a max response [2] of -5.77% and a max response [3] of -16.9%.

For C[C@@H]1C[C@@H](O)[C@@]23CO[C@@H](O)[C@@H]2CCC[C@@H]3[C@@]12C[C@@H](c1ccoc1)OC2=O, the max response [1] was -27.9%, the max response [2] was 7.75% and the max response [3] was 4.21%.

With Cc1ccc(-c2ccc3ncc4c(c3n2)n(C2CCN(C(=O)[C@H](C)O)CC2)c(=O)n4C)cn1 the Potency [1] was 1460 nM (active), the Potency [2] was 116 nM (active) and the Potency [3] was 231 nM (active).
